Screening data deposited in PubChem BioAssay by National Center for Advancing Translational Sciences (NCATS).
Tb PYK inh: qHTS of Trypanosoma Brucei Inhibitors; Potency, µM (series often up to 76.8 µM), inactives show at the top dose activity, negative = inhibition, most hits filed as inhibitors; TbPYK enzyme, Kinase-Glo Plus ATP luminescence, 45 min; pyruvate kinase (Trypanosoma brucei), Q57TT1; 410,000 compounds, 0.12% hits; further: nearly all actives have a fitted effect of over 50% in size
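In this concentration-response screen, enzyme-free wells defined baseline while DMSO plates tracked drift. Each reaction combined TbPYK, substrate, compound and 130 uM ADP for 45 min at room temperature. Kinase-Glo Plus luminescence gave the signal.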
RE007 growth inh: qHTS Assay for Inhibitors of the HIV-1 protein Vpr; S. pombe RE007 Vpr strain, BacTiter-Glo ATP luminescence, 24 h; Potency, µM (highest dose often 92.2 µM), without a hit: at the top dose activity change, negative = less growth, hits mostly inhibitors; 360,000 compounds, 0.21% hits; AID 651644, 2012; active means well fitted falling curve with a large enough effect; inconclusive means small, poorly fitted or top-dose-only effect; inactive means no such curve, though single readings can be large or run the other way; further: nearly all actives have a fitted effect of over 50% in size
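Fission yeast strain RE007, carrying one chromosomally integrated HIV-1 vpr copy, was seeded at OD 0.01 in PMG+AL medium with 23 nL pinned compound. After 24 h at 30 °C and 99% humidity, viability was read by BacTiter-Glo luminescence.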
LmPK inh: qHTS Assay for Inhibitors of Leishmania Mexicana Pyruvate Kinase (LmPK) | purified LmPK, Kinase-Glo ATP luminescence, 1 h | Potency, µM (series often up to 57.5 µM), inactives show top-dose activity change, negative = inhibition, usual class: inhibitors | AID 1721, 2009 | 290,000 compounds, 0.37% hits | Q27686
Target sequence (Q27686 whole entry, looked up): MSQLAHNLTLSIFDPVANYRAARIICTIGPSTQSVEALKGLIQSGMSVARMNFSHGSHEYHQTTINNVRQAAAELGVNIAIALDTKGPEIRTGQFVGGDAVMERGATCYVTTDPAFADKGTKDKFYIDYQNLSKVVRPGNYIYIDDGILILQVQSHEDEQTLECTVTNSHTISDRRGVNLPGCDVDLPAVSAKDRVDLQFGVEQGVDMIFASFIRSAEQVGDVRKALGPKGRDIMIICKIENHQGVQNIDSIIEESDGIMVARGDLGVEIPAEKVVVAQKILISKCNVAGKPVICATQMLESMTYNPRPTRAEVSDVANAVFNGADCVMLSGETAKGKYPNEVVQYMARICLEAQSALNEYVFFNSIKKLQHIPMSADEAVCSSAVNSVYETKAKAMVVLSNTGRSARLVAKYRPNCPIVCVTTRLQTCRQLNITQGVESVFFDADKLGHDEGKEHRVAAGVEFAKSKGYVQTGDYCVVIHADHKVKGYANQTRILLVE
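Pyruvate kinase activity monitored as ATP production (luciferase luminescence). Conditions: 0.1 nM enzyme, 0.5 mM PEP, 0.1 mM ADP, 1 h, RT; normalized against uninhibited and no-enzyme wells.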
Sm TGR inh: qHTS Assay for the Inhibitors of Schistosoma Mansoni Peroxiredoxins. Potency, µM (doses to about 114 µM), for inactives: top-dose activity change, negative = inhibition, usual class: inhibitors. 360,000 compounds, 3% hits. purified TGR, DTNB reduction, TNB absorbance 405 nm. Schistosoma mansoni thioredoxin glutathione reductase (TGR), Q962Y6; further: nearly all actives have a fitted effect of over 60% in size
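First, TGR (20 nM dispensed) and NADPH were mixed with compound. Second, a 15 min room-temperature incubation followed. Third, further NADPH and then DTNB were added to start the reaction. Finally, TNB absorbance was monitored kinetically.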
* marks the source's active call; other numbers are inactive results; ? = inconclusive; . = no result shown; [ ] = another dose, or the depositor's remark. An excerpt weighted towards active compounds, which were near 3% of everything screened. Unless noted, the call rests on the fitted dose curve; in most records, active means well fitted curve in the direction sought with a large enough effect; inconclusive means small, poorly fitted or top-dose-only effect, or another doubt; inactive means no such curve, though single readings can be large; an effect the other way counts as inactive or inconclusive. On the % scale 0 is the no-effect control and ±100 the full control effect; potency means the concentration at half of the fitted maximal effect.

SMILES	Tb PYK inh	RE007 growth inh	LmPK inh	Sm TGR inh
Oc1ccc(N=Nc2c(O)ccc3ccccc23)cc1	-5.4%	?	-17.8%	-21.6%
CCC1Sc2ccc(S(=O)(=O)CCC(=O)NCc3ccc(C)o3)cc2NC1=O (stereo not drawn)	-13.1%	-6.6%	-2.1%	28.2µM*
Cc1ccccc1C(=O)Nc1cccc(NC(=O)c2ccc(C(C)(C)C)cc2)c1	3.0%	.	.	-2.6%
CCN(CC)c1ccc2c(c1)oc(=O)c1c(Cl)cc(=O)oc12	0.9%	11.6%	4.4%	6.31µM*
CCOC(=O)C1CCC(CN(Cc2ccc(Cl)cc2)S(=O)(=O)c2ccc(F)c(C(=O)Nc3cccc(F)c3)c2)CC1 (stereo not drawn)	4.2%	.	.	11.2%
COc1ccc(CCNC(=O)C(=O)NCC(c2ccco2)S(=O)(=O)c2ccc(F)cc2)cc1 (stereo not drawn)	-0.9%	.	.	?
N#CCCN(C(=O)CCl)c1cccc(Cl)c1	4.8%	0.6%	-5.4%	7.08µM*
CCC(=O)Nc1ccc(N2CCC(C)CC2)cc1	-9.4%	12.9%	-4.5%	-2.3%
O=C(c1ccc(CS(=O)(=O)c2c(Cl)cccc2Cl)o1)N1CCN(c2ccccc2)CC1	1.3%	.	.	-13.8%
COc1ccc2[nH]c3c(c2c1)CCNC3c1ccc([N+](=O)[O-])o1 (stereo not drawn)	-17.5%	.	-6.4%	0.891µM*
Cc1occc1C(=O)NCCc1ccc(Cl)cc1	-2.3%	-11.1%	-4.5%	22.4µM*
COc1ccc(CC(=O)Nc2sc3c(c2C(=O)Nc2ccccc2)CCCCC3)cc1	-5.2%	.	.	-11.4%
Cc1[nH]c2ccccc2c1C(c1ccncc1)N1CCN(c2ccccn2)CC1 (stereo not drawn)	14.8%	-0.9%	2.2%	1µM*
O=C(/C=C/c1ccc(Br)o1)OCc1ccccc1	-0.4%	-12.3%	-2.6%	22.4µM*
Oc1c(C=Nc2ccccc2Cl)[nH]c2ccccc12	-16.5%	-8.0%	-4.5%	50.1µM*
CN(C)C(=O)CNC(=O)Cc1ccccc1	0.0%	.	.	.
O=C(CSc1ccc(-c2ccco2)nn1)Nc1ccccc1	-21.7%	7.8%	1.0%	7.08µM*
CN1CCN(c2ccc(Cl)cc2NC(=O)CCN2C(=O)c3ccccc3C2=O)CC1	0.4%	-14.1%	12.0%	39.8µM*
N#Cc1sc2nc(C3CC3)cc(-c3ccccc3)c2c1N	-1.6%	-4.0%	-0.8%	8.8%
CN(Cc1ccon1)C(=O)CC1C(=O)NCCN1Cc1ccc(F)c(F)c1 (stereo not drawn)	-3.8%	-10.1%	-2.8%	?
Cc1ccc(S(=O)(=O)NCc2ccc3[nH]c(C)cc3c2)cc1	-1.4%	-4.6%	-0.3%[11.5 µM]	11.2µM*
COc1ccc2ccc(O)c(CN3CCN(S(=O)(=O)c4cccc(C(F)(F)F)c4)CC3)c2c1	3.6%	-10.0%	.	2.51µM*
COc1ccc(N2C(=O)CC(NCCNc3ccc([N+](=O)[O-])cn3)C2=O)cc1 (stereo not drawn)	-1.4%	-4.1%	2.4%	14.1µM*
Cc1ccc(N2C(=O)c3ccccc3C2C(=O)c2ccc(C)c(C)c2O)cc1 (stereo not drawn)	-7.9%	2.6%	11.8%	4.47µM*
Cc1cc(C)cc(N2CN=c3s/c(=C\c4ccco4)c(=O)n3C2)c1	2.4%	-14.4%	4.0%	-13.6%
SMILES	Tb PYK inh	RE007 growth inh	LmPK inh	Sm TGR inh
CC1(OC(=O)CCc2ccccc2)C(=O)C=C2C=C(c3ccc(C#N)cc3)N(Cc3ccccc3)C=C2C1=O (stereo not drawn)	1.0%	13.5%	-7.3%[11.5 µM]	?
Cc1nc2ccccc2n2c(O)c(CC(=O)O)cc12	5.2%	-0.6%	3.7%	35.5µM*
N#CCC(=O)NN	-8.7%	.	.	.
N#Cc1sc2nc(-c3ccccc3)cc(-c3ccco3)c2c1N	-5.4%	-5.7%	-1.3%	39.8µM*
COc1ccc(C(C[N+](=O)[O-])c2c(C)[nH]n(-c3ccccc3)c2=O)cc1 (stereo not drawn)	-8.8%	11.2µM*	3.4%	17.8µM*
Cc1ccc(S(=O)(=O)NCC2CCCO2)cc1 (stereo not drawn)	-10.2%	-1.7%	-0.9%	2.7%
COc1ccc(N2Cc3cccc(C(=O)Nc4cccc(F)c4)c3C2=O)cc1	7.0%	.	.	-3.5%
Cc1occc1C(=O)NCc1ccc(C(=O)O)o1	3.2%	-3.1%	1.7%	39.8µM*
COc1ccc(C(=O)n2nnc3ccccc32)cc1Br	-3.8%	2.3%	-11.2%	?
COC(=O)c1cc(O)cc(OC)c1C(=O)c1c(O)cc(C)cc1O	3.3%	12.3%	11.8%	-30.1%
COc1ccc2cc(CCNC(=O)c3ccc(Br)o3)c(=O)[nH]c2c1	-1.7%	1.0%	-1.4%	?
O=C1NC(=O)/C(=C\c2ccccc2Oc2ccc(F)c(F)c2)S1	0.2%	-13.0%	5.6%	0.0%
Cn1cccc1/C=C1/C(=O)NC(=S)N(Cc2ccc(F)cc2)C1=O	?	-0.5%	-16.6%	25.1µM*
Cc1ccc(-c2ccc(/C=C3\C(=O)ON=C3c3ccccc3)o2)c([N+](=O)[O-])c1	?	-11.3%	5.5%	?
O=C(NNC(=O)OCc1ccccc1)OCc1ccccc1	-3.3%	-2.5%	.	.
C(C#CCCCCCCCCC[n+]1ccccc1)#CCCCCCCCCC[n+]1ccccc1	-4.1%	7.94µM*	-2.3%	39.8µM*
CN(C)c1ccc(-c2ccnc3c2CC(C)(C(=O)Nc2cccc(Oc4ccccc4)c2)O3)cc1 (stereo not drawn)	-0.9%	4.3%	.	.
COc1ccc(NC(=O)CN(C)CC(=O)Nc2sc3c(c2C(N)=O)CCC3)cc1	-9.7%	-2.7%	.	50.1µM*
Cc1cccc(NC(=O)CSc2nc(N)c(NC(=O)c3ccccc3F)c(=O)[nH]2)c1	-3.0%	-2.9%	-12.2%	2.5%
CC1CCN(CC(=O)c2cccc(C(F)(F)F)c2)CC1	-4.9%	-7.0%	0.1%	35.5µM*
Cc1cccc(/C(N)=N/OC(=O)c2ccco2)c1	-14.7%	?	15.8µM*	4.4%
O=C1NC(=O)C(=Cc2ccc(-c3ccccc3[N+](=O)[O-])o2)C(=O)N1	15.8µM*	4.9%	-17.8%	-3.2%
COc1ccc(-c2cc(C(F)(F)F)nc(S(=O)(=O)CCCC(=O)Nc3cccc(O)c3)n2)cc1OC	-5.8%	-10.8%	3.1%	35.5µM*
Cc1ccc(OCC(=O)Nc2nnc(SCc3cc(=O)c4ccccc4[nH]3)s2)cc1	28.2µM*	.	.	0.5%
CCOc1ccccc1NC(=O)C(NS(=O)(=O)c1ccc2c(c1)CCC(=O)N2)c1ccccc1 (stereo not drawn)	-5.0%	.	.	-6.6%
SMILES	Tb PYK inh	RE007 growth inh	LmPK inh	Sm TGR inh
O=C1C(SCCO)=C(SCCO)C(=O)c2ccccc21	3.98µM*	-16.5%	.	0.501µM*
O=C(NC(=S)NCC1CCCO1)c1ccccc1Br (stereo not drawn)	-4.3%	-5.0%	0.3%	-12.8%
CCN(CC)c1ccc2c(C)c(Cl)c(=O)oc2c1	-2.8%	-1.9%	-12.4%	10.7%
Cc1occc1C(=O)NCCCCc1ccccc1	-13.8%	?	1.7%	20µM*
CC(C)(C)c1ccc(S(=O)(=O)NCc2ccc3c(c2)CCN3C(=O)c2ccccc2)cc1	-2.8%	.	.	3.3%
COC(=O)c1cc(O)cc(OC)c1Oc1cc(C)cc(O)c1C(=O)O	0.0%	0.5%	10.6%	7.08µM*
Cc1cc2cc(CNC(=O)c3ccc(Br)o3)ccc2[nH]1	-5.3%	-2.9%	4.2%	39.8µM*
